Pf Dd2 growth: blocks in vitro growth of P. falciparum Dd2; P. falciparum Dd2 growth, SYBR Green, 72 h; Potency, µM (highest dose often 28.9 µM), actives largely listed as inhibitors; 4.3% of 120,000 active; AID 1347417; active = well fitted inhibition curve with a large enough effect; also: nearly all actives have a fitted effect of over 65% in size
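Infected erythrocytes (Dd2, 0.3% parasitemia, 2.5% hematocrit final) are added to compound in RPMI-1640/Albumax II medium, grown 72 h at 37C in low oxygen, then lysed with saponin/Triton-X containing SYBR Green and read by fluorescence.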
Hits are given with their value; – = inactive; [ ] = dose if it differs, or a comment. Only a selection was taken, and hits are over-represented in it overall.

SMILES | Pf Dd2 growth
Nc1c(C(=O)Nc2ccc(Cl)c(C(F)(F)F)c2)sc2nc3c(cc12)N1CCC3CC1 | 2.8µM
CCOC(=O)C(C)NC(=O)c1c2c(nc3ccccc13)C(=O)N(C1CCCCC1)C2 (stereo not drawn) | –
CCOc1cc(C(=O)Nc2ccc(-c3nc4ncccc4o3)cc2C)cc(OCC)c1OCC | –
Cc1ccc(NC(=O)Cn2c(C)cc3nc4n(c(=O)c32)CCC4)c(C)c1 | –
CC1CCN(C(=O)C2CCN(c3nc(-c4ccccc4)nc4c3CCC4)CC2)CC1 | –
COCC1CN(C)CC12CCN(Cc1ccc(OC)cc1)CC2 (stereo not drawn) | –
COc1cccc(CN2CCC3(CC2)CC(O)CCO3)c1OC (stereo not drawn) | –
Cc1cnc(C(=O)N2CCCCCCNC(=O)[C@@H]3CCCC[C@@H]32)cn1 | –
Cc1ccn2c(C(=O)NCc3cccnc3N3CCN(C)CC3)c(C)nc2c1 | –
CC(C)OCCCNC(=O)COc1ccc(NC(=O)C2CC2)cn1 | –
CCOC(=O)CCCN1C(=O)CCn2nc(-c3cn(C)c4ccccc34)cc21 | –
CCCn1cc(S(=O)(=O)c2ccccc2)c(=O)c2cc(F)c(N3CCCCCC3)cc21 | 11.2µM
COC(=O)C(CCSC)Nc1ncnc2onc(-c3ccc(F)cc3)c12 (stereo not drawn) | –
COc1cccc(CC(=O)N2C[C@@H](Oc3cccnc3)C[C@H]2C(=O)N2CCCC2)c1 | –
CC(C)c1nncn1C1CCN(S(=O)(=O)c2cccs2)CC1 | –
NCCc1ccc(CN2CCC(Oc3ncccn3)CC2)cc1 | –
COc1ccccc1Cc1nc2ccccc2[nH]c1=O | –
O=C(Cn1ncc2c(Cl)cccc21)NCc1cccc(F)c1 | –
CCc1ccccc1NC(=O)CN1C(=O)NC2(CCCCC2)C1=O | –
CC(=O)Nc1ccc(NC(=O)CSc2nccn2C)cc1 | –
COc1ccccc1N1CCN(C(=O)CC[C@]23CC[C@](C)(O)C[C@H]2C(C)(C)C[C@@H]3NC(=O)c2cccnc2)CC1 | –
CNC(=O)C1CCN(C(=O)c2cc(COc3ccccc3OC)[nH]n2)C1 (stereo not drawn) | –
Cn1nc(C(=O)Nc2ccc(F)c(Cl)c2)c2c1-c1ccccc1S(=O)(=O)C2 | 8.91µM
COc1ccc(Cl)cc1NC(=O)N1CC(=O)Nc2sc3c(c2C1c1ccccc1)CCCC3 (stereo not drawn) | 11µM
Cc1c(C(=O)Nc2ccc(-n3c(C)nc4ccccc4c3=O)cc2)cccc1[N+](=O)[O-] | –
SMILES | Pf Dd2 growth
O=C1CCCCC(C(=O)N2CCc3ccccc3C2)N1 (stereo not drawn) | –
O=C(Cn1cccc1-c1nc(-c2ccc(F)cc2)no1)Nc1ccc(F)c(F)c1 | –
CCCN1CCN(C(=O)Cn2ncc3c4ccccc4n(Cc4cccc(Cl)c4)c3c2=O)CC1 | 11µM
N#Cc1cccc(NC(=O)Cn2nc3n(c2=O)CCCC3)c1 | –
COCCCNC(=O)c1cc2c(=O)n3cccc(C)c3nc2s1 | –
COc1cccc(C(=O)N2CCC3(CC2)Cc2ccccc2NC3=O)c1 | –
O=C(NC1CCCCCCC1)C1CCCN(c2cnn(Cc3ccccc3)c(=O)c2)C1 (stereo not drawn) | –
O=C(Nc1ccc2c(N3CCCCC3)ncnc2c1)c1ccccc1C(F)(F)F | 11µM
Cc1ccc(C)c(N2CCN(c3nc4ccccc4c(=O)n3-c3ccccc3)CC2)c1 | –
C[S+](=O)([O-])N1CC2(CCN(Cc3ccc(Cl)cc3)CC2)Cc2ccccc21 | –
Cc1ccc(Cn2c(SCc3ccc(C(=O)NC4CCCCC4)cc3)nc3ccncc32)cc1 | 11µM
O=[N+]([O-])c1cccc(-c2noc([C@@H]3Cc4nc[nH]c4CN3Cc3cccs3)n2)c1 | –
CCCCSCc1cc(C(=O)N2CCC3(CCCN(C)C3=O)C2)oc1C (stereo not drawn) | –
CN1CCCN(C[C@@H]2CN(Cc3cccc(CCN)c3)C[C@@H]2CO)CC1 | –
CN(CC(=O)N[C@H]1CCOC[C@H]1C1CCOCC1)Cc1ccncc1 | –
Cc1ccccc1CNC(=O)c1cc2cn(C(C)C)cc2s1 | –
CCOC(=O)Cn1cc2c(c1-c1ccc(Cl)cc1)c(=O)n(C)c(=O)n2C | –
CC(CNC(=O)c1ccc(CSc2nc3ccncc3n2Cc2ccc(F)cc2)cc1)c1ccccc1 (stereo not drawn) | 4.47µM
CN(C)C(=O)C1CN(C(=O)c2ccc(Br)o2)CC12CCOCC2 (stereo not drawn) | –
N#Cc1ccc(CN2CCC3(C2)NC(=O)c2ccccc2CO3)cc1 (stereo not drawn) | –
Clc1ccccc1C1(c2ccnc(NC3CCC3)n2)CCNCC1 | 7.1µM
COc1ccc(OC)c(-c2n[nH]c3c2CC(=O)N(Cc2ccccc2)C3)c1 | –
COc1cccc(CNC(=O)c2nnn3cc(C)[nH]c(=O)c23)c1 | –
CO[C@H]1C(=O)N(C2CCN(C(=O)c3ccnn3C)CC2)[C@H]1c1ccncc1 | –
O=C(NCCCN1CCN(c2ccccc2)CC1)c1ccc2nc(CCc3ccccc3)oc2c1 | 7.9µM
SMILES | Pf Dd2 growth
CCCOc1ccc(CNC(=O)CN2C(=O)c3cccnc3Oc3ccc(C)cc32)cc1 | –
CCCCNC(=O)C1CCN(Cc2nc(-c3ccc(OC)c(OC)c3)oc2C)CC1 | –
COc1cc(OC)cc(-c2nc(-c3nnn4c3COC(c3ccc(C)cc3)C4)no2)c1 (stereo not drawn) | –
Cc1ccc(NS(=O)(=O)c2ccc3c(c2)C(C(C)C)C(=O)N3)cc1C (stereo not drawn) | –
CCc1nccc(CN2CCCC(CC3CC3)(C(=O)O)C2)n1 (stereo not drawn) | –
CCC(Sc1nc2cc3c(cc2c(=O)n1CCCC(=O)NCc1ccc(OC)cc1)OCO3)C(=O)NCCCOC (stereo not drawn) | –
CC(=O)N1CC2(Cc3ccccc31)CN(C(=O)C1CCCC1)C2 | –
Clc1cc(N2CCC(N3CCCCC3)CC2)n2nccc2n1 | –
COc1ccc(OC)c(CNC(=O)C2CCN(c3cn[nH]c(=O)c3)C2)c1 (stereo not drawn) | –
O=C1c2c(nc(CNc3cccc(F)c3)n2Cc2ccccc2)NCCN1CCN1CCOCC1 | –
Cc1cn2nc(C(=O)N3CCCCC3)cc2c(N(C)Cc2ccccc2)n1 | 7.08µM
CCc1cccc(NC(=O)CCn2nc(C)cc2C)c1 | –
COc1ccc(CN2CCNc3cc(-c4ccccc4)ncc3C2)cc1O | –
O=C(Cn1cccn1)N1C[C@@H](COCC2CC2)[C@H](c2ccccn2)C1 | –
COc1ccc(NC(=O)N2CCc3c(C(=O)N(C)Cc4ccco4)cccc32)cc1 | –
COc1ccc2nc(C[C@@H]3C[C@@H](C(C)C)[C@H](CNCc4ccccc4)C=C3C)[nH]c2c1 | –
O=C(c1ccccc1OCC1CCCN(C2CCCCC2)C1)N1CCCCC1 (stereo not drawn) | –
CC1=NOC2(CCN(Cc3ccccc3)CC2)C1 | –
CC(C)c1ccc(-c2noc(SCC(=O)N3CCCCC3C)n2)cc1 (stereo not drawn) | 2.24µM
CC1CCN(c2ccc(CNC(=O)CC3=C4CCCCC4N(C)C3=O)cc2)CC1 (stereo not drawn) | 10µM
